Four compounds from PubChem BioAssay (EPA / NIEHS) can be followed below.

The nature of test [1]: ATG_AP_2_CIS: Attagene CIS-FACTORIAL HepG2 Assay for human Activator Protein 2 (AP-2) (AID 2282932). The conditions noted are these: HepG2 AP-2 cis-reporter, Attagene transcription factor profiling; actives raise or lower the signal. Summed up: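 Assay in transfected HepG2 with promoter-regulated reporters, 24 h incubation after dosing. Signal is reporter mRNA fluorescence (RT-PCR, capillary electrophoresis), analysed for both increases and decreases relative to DMSO controls.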

Test [2] addresses Transcription factor E2F1 (Homo sapiens) (UniProt Q01094). As to the kind of experiment: ATG_E2F_CIS: Attagene CIS-FACTORIAL HepG2 Assay for human E2F Transcription Factor 1 (AID 2282935). The conditions noted are these: HepG2 Attagene cis-reporter, E2F reporter RNA transcripts; actives raise or lower the signal. A digest of the protocol:
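In this cis-factorial format, endogenous factor activity drives transfected reporters in HepG2; transcripts collected at 24 h are quantified by fluorescence after RT-PCR and capillary separation.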

A short description of test [3]: ATG_M_61_CIS: Attagene CIS-FACTORIAL HepG2 Assay for M61 Transcription Factor (Internal Marker) (AID 2282937). The settings on record: HepG2 Attagene CIS-FACTORIAL M61 internal marker reporter; actives raise or lower the signal. Summed up:
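Readout is reporter mRNA by RT-PCR, fluorescent primer extension and capillary electrophoresis, with gain or loss fitted relative to DMSO. Transfected HepG2 cells carrying endogenous-TF-driven cis reporters were exposed to chemicals for 24 hours.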

Test [4] in a line: ATG_EGR_CIS: Attagene CIS-FACTORIAL HepG2 Assay for human Early Growth Response 1 (EGR1) (AID 2282938). The settings on record: HepG2 Attagene CIS-FACTORIAL EGR reporter mRNA; actives raise or lower the signal. A digest of the protocol:
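After 24 h compound exposure, RNA from reporter-transfected HepG2 cells was reverse-transcribed, PCR-amplified, fluorescently labelled and resolved by capillary electrophoresis. EGR1 reporter transcript changes, up or down, were fitted against DMSO, reflecting endogenous transcription-factor activity.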

The nature of test [5]: ATG_Ets_CIS: Attagene CIS-FACTORIAL HepG2 Assay for human Erythroblast Transformation Specific (ETS) (AID 2282941). The conditions noted are these: HepG2 ETS cis-reporter transcription, actives raise or lower the signal. Summed up: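 Endogenous transcription factor activity read as reporter mRNA via RT-PCR and capillary electrophoresis, with gain or loss fitted bidirectionally against DMSO. Human HepG2 liver cells, transiently transfected CIS reporter constructs, 24 h exposure.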

In test [6] the target is Hepatocyte nuclear factor 3-beta (Homo sapiens) (UniProt Q9Y261). As to the kind of experiment: ATG_FoxA2_CIS: Attagene CIS-FACTORIAL HepG2 Assay for human Forkhead box A2 (FOXA2) (AID 2282942). The settings on record: HepG2 cis-reporter transcription factor activity, 24 h; actives raise or lower the signal. A digest of the protocol: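 Endogenous transcription factor activity is captured via cis-element-driven reporter transcripts in transfected HepG2. Total RNA taken at 24 h post-dosing; labelled RT-PCR products resolved by capillary electrophoresis. Gain or loss fitted versus DMSO.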

A short description of test [7]: ATG_FoxO_CIS: Attagene CIS-FACTORIAL HepG2 Assay for human Forkhead box O (FoxO) (AID 2282943). The conditions noted are these: HepG2 Attagene cis-reporter, FoxO element, mRNA; actives raise or lower the signal. Summed up: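 24 h chemical exposure, HepG2 with transient cis-MRTU transfection. RNA extraction, oligo(dT) RT, reporter-specific PCR, primer-extension labelling, HpaI digestion, CE fragment analysis; bidirectional fit, DMSO baseline.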

Test [8] deals with Hypoxia-inducible factor 1-alpha (Homo sapiens) (UniProt Q16665). As to the kind of experiment: ATG_HIF1a_CIS: Attagene CIS-FACTORIAL HepG2 Assay for human Hypoxia Inducible Factor 1 (HIF1A) (AID 2282951). The conditions noted are these: HepG2 Attagene cis-factorial HIF1a reporter transcription; actives raise or lower the signal. Summed up:
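Activity is fitted in both directions relative to DMSO. Reporter transcripts are read by RT-PCR, fluorescent primer extension and capillary electrophoresis after 24 h chemical treatment. The cells are HepG2 carrying transiently transfected cis-element-driven reporter units responding to endogenous factors.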

Test [9] in a line: ATG_RORE_CIS: Attagene CIS-FACTORIAL HepG2 Assay for human RAR-related Orphan Receptor Element (RORE) (AID 2282959). The conditions noted are these: HepG2 Attagene cis-factorial RORE reporter, mRNA; actives raise or lower the signal. Summed up: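 RORE reporter transcripts reflecting endogenous factor activity were read after 24 h compound exposure of transfected HepG2 cells, using reverse transcription, PCR, fluorescent labelling and capillary electrophoresis sizing. Gain or loss fitted against DMSO.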

The nature of test [10]: ATG_TGFb_CIS: Attagene CIS-FACTORIAL HepG2 Assay for human Transforming Growth Factor (TGF) (AID 2282967). The settings on record: HepG2 Attagene CIS TGFb reporter, mRNA transcription; actives raise or lower the signal. A digest of the protocol:
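HepG2 cells transiently transfected with cis-promoter-driven multiplexed reporter units; 24 h compound exposure. Reporter mRNA measured by RT-PCR, 6-FAM labeling, HpaI digestion and capillary electrophoresis; bidirectional fit versus DMSO baseline.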

Test [11] is described as follows: ATG_VDRE_CIS: Attagene CIS-FACTORIAL HepG2 Assay for human Vitamin D Receptor Element (VDRE) (AID 2282968). The settings on record: HepG2 VDRE cis-reporter transcription, actives raise or lower the signal. Summed up: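 Transfected HepG2 reporter cells, chemical treatment 24 h. RNA isolated, cDNA amplified with reporter-specific primers, products analysed by capillary electrophoresis. Endpoint fitted in both directions versus DMSO.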

Test [12] concerns the target X-box-binding protein 1 (Homo sapiens) (UniProt P17861). In words: ATG_Xbp1_CIS: Attagene CIS-FACTORIAL HepG2 Assay for human X-box Binding Protein 1 (XBP1) (AID 2282972). The conditions noted are these: HepG2 XBP1 cis-element reporter, Attagene multiplex; actives raise or lower the signal. A digest of the protocol:
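Reporter transcripts were quantified by RT-PCR with fluorescent primer extension and capillary electrophoresis after 24 h chemical exposure. Cells: transiently transfected HepG2 carrying cis-regulated reporter constructs; data fitted bidirectionally relative to DMSO.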

The target in test [13] is Transcriptional activator Myb (Homo sapiens) (UniProt P10242). In words: ATG_Myb_CIS: Attagene CIS-FACTORIAL HepG2 Assay for human Myeloblastosis (Myb) Proto-Oncogene Transcription Factor (AID 2282986). The settings on record: HepG2 Attagene CIS-FACTORIAL Myb reporter transcription; actives raise or lower the signal. A digest of the protocol: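 Reporter mRNA is quantified by RT-PCR and capillary electrophoresis 24 h after dosing HepG2 cells transfected with cis-regulated reporter units, which track endogenous transcription factor activity. Gain and loss of signal are fitted versus DMSO baseline.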

The target in test [14] is Nuclear respiratory factor 1 (Homo sapiens) (UniProt Q16656). As to the kind of experiment: ATG_NRF1_CIS: Attagene CIS-FACTORIAL HepG2 Assay for human Nuclear Respiratory Factor 1 (NRF1) Orphan Gene (AID 2282987). The settings on record: HepG2 NRF1 cis-element reporter, Attagene multiplex; actives raise or lower the signal. Summed up: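 Endogenous NRF1-driven reporter transcription in transfected HepG2 cells after 24 h treatment. Readout: RT-PCR products, 6-FAM labelled and resolved by capillary electrophoresis; changes fitted both directions relative to DMSO.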

Test [15] can be described thus: ATG_NFI_CIS: Attagene CIS-FACTORIAL HepG2 Assay for human Nuclear Factor I (NFI) (AID 2282989). The settings on record: HepG2 cis-regulatory reporter, NFI response element transcription; actives raise or lower the signal. A digest of the protocol:
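HepG2 cells transiently transfected with cis-element-driven multiplexed reporter transcription units, dosed for 24 h. Reporter mRNA quantified by RT-PCR, fluorescent labelling, HpaI digestion and capillary electrophoresis; bidirectional fit versus DMSO baseline.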

The target in test [16] is Myc proto-oncogene protein (Homo sapiens) (UniProt P01106). In words: ATG_Myc_CIS: Attagene CIS-FACTORIAL HepG2 Assay for human Myelocytomatosis (Myc) Proto-Oncogene Transcription Factor (AID 2282990). The conditions noted are these: HepG2, Attagene cis-reporter transcription factor activity; actives raise or lower the signal. Summed up:
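DMSO-normalised, bidirectionally fitted reporter mRNA signal. HepG2 cells transfected with cis reporter constructs, treated 24 h; transcripts detected by RT-PCR, 6-FAM primer extension and CE.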

Test [17] deals with Cellular tumor antigen p53 (Homo sapiens) (UniProt P04637). In words: ATG_p53_CIS: Attagene CIS-FACTORIAL HepG2 Assay for human p53 Transcription Factor (AID 2282994). The settings on record: HepG2 p53 cis-element reporter, Attagene mRNA; actives raise or lower the signal. A digest of the protocol:
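Endogenous p53 activity read in transiently transfected HepG2 from a cis-element-driven reporter transcript after 24 h exposure. RNA reverse-transcribed, PCR-amplified, fluorescently labelled and sized by capillary electrophoresis; gain or loss fitted against DMSO baseline.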

The target in test [18] is Nuclear receptor subfamily 1 group I member 2 (Homo sapiens) (UniProt O75469). As to the kind of experiment: ATG_PXR_TRANS: Attagene TRANS-FACTORIAL HepG2 Assay for human Pregnane X Receptor (PXR) (AID 2283008; active = hit-call score of the fitted dose curve at least 0.9, where 1 is the maximum). A digest of the protocol:
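Transactivation by exogenous PXR–GAL4 fusion measured as reporter transcript induction after 24 h compound treatment of transfected human HepG2 cells. Read-out via RT-PCR and capillary electrophoresis of labelled fragments, fitted upward relative to DMSO.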

Test [19] is described as follows: ATG_XTT_Cytotoxicity: Cytotoxicity Assessment in the Attagene TRANS-FACTORIAL HepG2 Assay (AID 2283584; active = hit-call score of the fitted dose curve at least 0.9, where 1 is the maximum). Summed up: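 24 h chemical exposure of reporter-transfected HepG2; XTT signal loss vs DMSO indicates cytotoxicity.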
The target in test [20] is Cellular tumor antigen p53 (Homo sapiens) (UniProt P04637). As to the kind of experiment: TOX21_p53_BLA_p2_ratio: Tox21 HCT-116 p53 Agonism Beta-lactamase Assay, Ratio, Phase 2 (AID 2283592; active = hit-call score of the fitted dose curve at least 0.9, where 1 is the maximum). Summed up:
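DMSO-normalized, positive-direction endpoint derived from the 460 nm/530 nm FRET ratio in HCT116 p53 beta-lactamase reporter cells exposed 16 h at 37C and loaded with CCF4-AM for 2 h.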

Results filed as inconclusive are left out. Calls of active or inactive are those of the source. Rule for the calls, unless noted: active = hit-call score of the fitted dose curve at least 0.9, where 1 is the maximum; inactive = score below 0.9.

Chain of Hepatocyte nuclear factor 3-beta (Homo sapiens) (Q9Y261 whole entry, looked up): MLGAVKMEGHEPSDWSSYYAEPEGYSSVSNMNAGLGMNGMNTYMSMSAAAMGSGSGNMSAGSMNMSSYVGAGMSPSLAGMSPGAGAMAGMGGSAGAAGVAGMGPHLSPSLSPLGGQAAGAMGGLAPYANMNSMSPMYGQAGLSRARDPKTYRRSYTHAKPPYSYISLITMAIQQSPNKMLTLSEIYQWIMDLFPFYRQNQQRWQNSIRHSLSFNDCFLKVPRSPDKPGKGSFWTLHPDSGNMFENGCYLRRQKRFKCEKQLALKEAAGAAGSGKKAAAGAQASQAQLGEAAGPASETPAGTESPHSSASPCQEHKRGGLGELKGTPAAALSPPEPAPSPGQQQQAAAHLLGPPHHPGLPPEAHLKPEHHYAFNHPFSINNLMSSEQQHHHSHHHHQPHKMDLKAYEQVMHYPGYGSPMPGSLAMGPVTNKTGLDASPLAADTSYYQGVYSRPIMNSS
Chain of Cellular tumor antigen p53 (Homo sapiens) (P04637 whole entry, looked up): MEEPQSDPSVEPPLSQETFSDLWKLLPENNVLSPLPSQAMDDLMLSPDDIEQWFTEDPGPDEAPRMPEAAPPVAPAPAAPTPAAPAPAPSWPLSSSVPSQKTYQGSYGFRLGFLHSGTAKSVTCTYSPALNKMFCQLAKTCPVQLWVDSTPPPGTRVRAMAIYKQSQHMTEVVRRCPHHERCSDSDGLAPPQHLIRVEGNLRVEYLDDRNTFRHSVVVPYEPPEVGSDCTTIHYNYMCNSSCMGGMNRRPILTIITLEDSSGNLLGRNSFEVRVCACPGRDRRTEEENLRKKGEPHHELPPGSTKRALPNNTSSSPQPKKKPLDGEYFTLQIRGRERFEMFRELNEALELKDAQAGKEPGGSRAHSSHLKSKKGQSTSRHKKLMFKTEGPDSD
Chain of Nuclear receptor subfamily 1 group I member 2 (Homo sapiens) (O75469 whole entry, looked up, the tested form may be a part): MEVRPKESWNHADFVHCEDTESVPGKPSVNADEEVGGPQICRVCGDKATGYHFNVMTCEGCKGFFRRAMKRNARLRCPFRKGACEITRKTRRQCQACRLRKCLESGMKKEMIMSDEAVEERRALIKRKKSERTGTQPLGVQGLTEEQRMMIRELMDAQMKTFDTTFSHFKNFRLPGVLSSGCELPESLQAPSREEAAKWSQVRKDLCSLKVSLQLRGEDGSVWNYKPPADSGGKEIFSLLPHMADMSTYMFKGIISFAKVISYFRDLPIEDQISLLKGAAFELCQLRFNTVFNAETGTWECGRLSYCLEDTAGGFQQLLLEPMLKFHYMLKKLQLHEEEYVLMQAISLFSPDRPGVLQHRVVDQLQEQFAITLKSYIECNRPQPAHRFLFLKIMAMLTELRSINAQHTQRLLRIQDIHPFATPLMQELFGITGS
Chain of Myc proto-oncogene protein (Homo sapiens) (P01106 whole entry, looked up): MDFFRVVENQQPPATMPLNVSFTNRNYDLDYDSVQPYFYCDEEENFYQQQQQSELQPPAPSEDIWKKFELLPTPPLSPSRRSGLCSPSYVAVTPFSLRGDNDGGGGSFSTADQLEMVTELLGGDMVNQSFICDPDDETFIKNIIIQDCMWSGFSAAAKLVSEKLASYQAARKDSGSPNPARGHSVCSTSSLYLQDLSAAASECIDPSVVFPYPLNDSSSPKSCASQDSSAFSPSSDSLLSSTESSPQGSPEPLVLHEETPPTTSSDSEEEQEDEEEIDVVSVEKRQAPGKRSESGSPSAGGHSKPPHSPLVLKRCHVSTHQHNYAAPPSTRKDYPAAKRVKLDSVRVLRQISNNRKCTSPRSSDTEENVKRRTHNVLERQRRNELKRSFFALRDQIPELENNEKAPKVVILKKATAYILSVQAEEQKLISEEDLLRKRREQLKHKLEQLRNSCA
Chain of Transcription factor E2F1 (Homo sapiens) (Q01094 whole entry, looked up): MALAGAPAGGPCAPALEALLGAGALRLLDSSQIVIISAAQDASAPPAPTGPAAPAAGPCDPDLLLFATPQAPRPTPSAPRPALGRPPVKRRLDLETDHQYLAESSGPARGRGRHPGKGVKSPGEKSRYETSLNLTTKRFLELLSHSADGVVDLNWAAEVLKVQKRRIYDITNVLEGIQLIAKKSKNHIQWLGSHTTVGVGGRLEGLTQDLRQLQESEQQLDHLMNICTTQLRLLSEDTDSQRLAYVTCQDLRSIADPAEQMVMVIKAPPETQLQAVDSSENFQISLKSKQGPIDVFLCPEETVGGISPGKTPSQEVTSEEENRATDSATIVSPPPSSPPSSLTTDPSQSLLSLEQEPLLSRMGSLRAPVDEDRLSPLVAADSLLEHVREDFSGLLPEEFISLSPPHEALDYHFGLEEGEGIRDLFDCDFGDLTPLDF
Chain of X-box-binding protein 1 (Homo sapiens) (P17861 whole entry, looked up): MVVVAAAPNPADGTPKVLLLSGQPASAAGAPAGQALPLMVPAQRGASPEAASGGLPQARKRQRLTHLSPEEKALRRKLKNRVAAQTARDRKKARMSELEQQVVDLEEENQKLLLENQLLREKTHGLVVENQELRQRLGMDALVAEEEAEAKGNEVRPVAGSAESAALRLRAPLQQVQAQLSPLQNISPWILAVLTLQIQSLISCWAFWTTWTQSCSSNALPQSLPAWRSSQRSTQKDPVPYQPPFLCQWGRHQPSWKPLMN
Chain of Nuclear respiratory factor 1 (Homo sapiens) (Q16656 whole entry, looked up): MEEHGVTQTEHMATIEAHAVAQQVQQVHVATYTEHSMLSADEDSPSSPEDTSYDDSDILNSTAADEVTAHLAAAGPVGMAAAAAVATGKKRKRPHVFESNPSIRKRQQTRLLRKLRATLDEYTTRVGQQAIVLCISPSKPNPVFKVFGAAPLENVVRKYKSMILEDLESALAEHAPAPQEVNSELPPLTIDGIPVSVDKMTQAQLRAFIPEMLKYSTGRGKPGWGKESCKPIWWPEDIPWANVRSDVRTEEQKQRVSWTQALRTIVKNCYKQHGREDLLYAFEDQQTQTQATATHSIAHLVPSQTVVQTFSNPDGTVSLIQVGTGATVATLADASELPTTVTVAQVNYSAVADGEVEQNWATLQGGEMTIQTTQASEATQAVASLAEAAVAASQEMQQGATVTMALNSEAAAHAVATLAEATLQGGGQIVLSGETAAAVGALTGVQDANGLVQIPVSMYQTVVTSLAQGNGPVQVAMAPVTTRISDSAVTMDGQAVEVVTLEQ
Chain of Hypoxia-inducible factor 1-alpha (Homo sapiens) (Q16665 whole entry, looked up): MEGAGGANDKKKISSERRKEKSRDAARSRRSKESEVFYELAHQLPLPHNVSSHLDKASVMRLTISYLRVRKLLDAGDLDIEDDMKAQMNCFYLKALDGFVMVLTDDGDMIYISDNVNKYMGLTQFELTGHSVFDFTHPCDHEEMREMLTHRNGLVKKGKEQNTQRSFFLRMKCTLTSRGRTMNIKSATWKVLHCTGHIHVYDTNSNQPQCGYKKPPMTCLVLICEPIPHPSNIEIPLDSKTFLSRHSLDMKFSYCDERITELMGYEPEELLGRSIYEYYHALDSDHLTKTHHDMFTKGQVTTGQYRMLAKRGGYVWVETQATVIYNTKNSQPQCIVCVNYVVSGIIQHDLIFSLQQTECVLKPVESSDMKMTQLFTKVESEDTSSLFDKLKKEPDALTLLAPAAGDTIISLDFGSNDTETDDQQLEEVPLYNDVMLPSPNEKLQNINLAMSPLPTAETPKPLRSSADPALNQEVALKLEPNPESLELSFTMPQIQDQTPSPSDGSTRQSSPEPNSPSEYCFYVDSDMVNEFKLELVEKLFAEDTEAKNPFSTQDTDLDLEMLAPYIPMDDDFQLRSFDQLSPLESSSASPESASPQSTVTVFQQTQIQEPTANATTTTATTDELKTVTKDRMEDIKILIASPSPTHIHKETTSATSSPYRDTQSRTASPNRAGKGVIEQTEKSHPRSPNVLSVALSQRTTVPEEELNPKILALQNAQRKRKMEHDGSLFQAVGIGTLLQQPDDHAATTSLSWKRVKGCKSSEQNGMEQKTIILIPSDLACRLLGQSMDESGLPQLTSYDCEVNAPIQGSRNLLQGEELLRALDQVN
Chain of Transcriptional activator Myb (Homo sapiens) (P10242 whole entry, looked up): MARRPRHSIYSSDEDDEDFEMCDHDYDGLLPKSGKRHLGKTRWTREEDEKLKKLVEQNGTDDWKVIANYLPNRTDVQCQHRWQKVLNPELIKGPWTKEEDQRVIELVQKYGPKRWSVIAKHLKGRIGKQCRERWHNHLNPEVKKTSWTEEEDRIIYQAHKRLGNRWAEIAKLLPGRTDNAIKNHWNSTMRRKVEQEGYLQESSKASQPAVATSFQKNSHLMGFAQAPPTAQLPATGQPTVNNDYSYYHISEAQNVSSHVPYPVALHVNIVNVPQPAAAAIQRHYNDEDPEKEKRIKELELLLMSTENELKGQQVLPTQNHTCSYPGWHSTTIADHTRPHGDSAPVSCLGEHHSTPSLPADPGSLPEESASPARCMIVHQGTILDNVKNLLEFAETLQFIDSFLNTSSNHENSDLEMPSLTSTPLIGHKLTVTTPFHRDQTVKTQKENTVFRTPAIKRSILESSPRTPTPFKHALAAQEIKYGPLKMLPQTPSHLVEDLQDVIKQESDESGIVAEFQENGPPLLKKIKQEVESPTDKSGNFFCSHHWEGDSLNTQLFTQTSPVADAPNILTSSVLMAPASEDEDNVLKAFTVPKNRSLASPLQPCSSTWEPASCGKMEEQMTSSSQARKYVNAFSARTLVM

In the case of `CC/C=C\CC1=C(C)CCC1=O`, the compound was classed as inactive in test [1], in test [2], in test [3], in test [4], in [5] and in test [6]. The call in test [7], in test [8], in [9], in test [10], in test [11] and in [12] was inactive. For the same compound, the compound was called inactive in test [13], in [14], in [15], in [16], in test [17] and in [18]. The result in test [19] and in test [20] was inactive.
Take `COc1ccccc1OCC(O)CO` (stereo not drawn): the compound was called inactive in test [1], in test [2], in test [3], in test [5], in [6] and in test [9]. For the same compound, the compound was classed as inactive in [10], in test [11], in test [12], in [13], in [14] and in [15]. Moreover, the call in test [16], in [17], in [18], in test [19] and in test [20] was inactive.
With `CN(C)c1ccc(C(c2ccccc2)c2ccc(N(C)C)cc2)cc1`, the outcome in test [2], in [4], in [6], in test [7], in test [8] and in test [9] was inactive. Besides, the call in test [10], in test [12], in [13], in [14], in test [15] and in [16] was inactive. Besides, the compound was called inactive in test [17], in [19] and in test [20]. For the same compound, the concentration at half-maximal activity (AC50) in [11] is 7.62 µM (active); in [18], 2.06 µM (active).
For `c1cc(N(CC2CO2)CC2CO2)ccc1Cc1ccc(N(CC2CO2)CC2CO2)cc1` (stereo not drawn), the AC50 in test [1] was 26.3 µM (active); in test [4], 18.4 µM (active); in test [8], 6.64 µM (active); in test [11], 3.66 µM (active); in [12], 6.26 µM (active); in test [15], 5.98 µM (active). The AC50 is 20.8 µM (active) in test [17] and 26.8 µM (active) in test [20]. Also, the outcome in test [2], in test [3], in [5], in [6], in [7] and in [9] was inactive. Further, the compound was called inactive in [10], in test [13], in [14], in test [18] and in test [19].
